The panel holds about 83,000 compounds, 20% with a hit somewhere; the sample as a whole holds those more often.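 Treatment: one concentration, 48 hours, 96-well format. Scoring: percent growth, with anything below 10 considered active.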 A number with no mark means an inactive call. The source made the active and inactive calls.
Columns and labels:
Experiment in all cases: NCI-60 one-dose screen, 48 h (100 = growth as untreated, 0 = no growth, -100 = all killed)
Details in all cases: 10 µM
DU-145 prostate = system: DU-145 prostate
K-562 leukemia = system: K-562 leukemia
MALME-3M melanoma = system: MALME-3M melanoma
MDA-MB-231 breast = system: MDA-MB-231 breast
RXF 393 renal = system: RXF 393 renal
SF-268 CNS = system: SF-268 CNS
SF-295 CNS = system: SF-295 CNS
SF-539 CNS = system: SF-539 CNS
UACC-257 melanoma = system: UACC-257 melanoma
M14 melanoma = system: M14 melanoma
HCT-15 colon = system: HCT-15 colon
HT29 colon = system: HT29 colon
SNB-75 CNS = system: SNB-75 CNS
SNB-19 CNS = system: SNB-19 CNS
U251 CNS = system: U251 CNS
PC-3 prostate = system: PC-3 prostate
SK-MEL-5 melanoma = system: SK-MEL-5 melanoma
UACC-62 melanoma = system: UACC-62 melanoma
LOX IMVI melanoma = system: LOX IMVI melanoma
SK-MEL-28 melanoma = system: SK-MEL-28 melanoma

Row | Structure (SMILES) | growth (DU-145 prostate) | growth (K-562 leukemia) | growth (MALME-3M melanoma) | growth (MDA-MB-231 breast) | growth (RXF 393 renal) | growth (SF-268 CNS) | growth (SF-295 CNS) | growth (SF-539 CNS) | growth (UACC-257 melanoma) | growth (M14 melanoma) | growth (HCT-15 colon) | growth (HT29 colon) | growth (SNB-75 CNS) | growth (SNB-19 CNS) | growth (U251 CNS) | growth (PC-3 prostate) | growth (SK-MEL-5 melanoma) | growth (UACC-62 melanoma) | growth (LOX IMVI melanoma) | growth (SK-MEL-28 melanoma)
1 | CCOC(=O)c1cc(C(=O)c2ccc(OC)c(OC)c2)n2ccncc12 | 102% | 87.5% | 112% | 91.4% | 106% | 109% | 102% | 99.3% | 102% | 102% | 89.9% | 84.6% | 104% | 98% | 105% | 80.6% | 89.4% | 94% | 77.7% | 115%
2 | CN1CCN(CC(=O)Nc2cccc(-n3cc(-c4ccncc4)c(-c4ccc(Cl)c(O)c4)n3)c2)CC1 | 19.4% | 11.8% | 46.3% | 46.1% | 35% | 47.7% | 21.8% | 0.848% (active) | 24.9% | 8.05% (active) | 40.5% | 4.08% (active) | 30.5% | 55.5% | 30.8% | 26.6% | 27.3% | 48.3% | 14.6% | 60.8%
3 | COc1cc2cc(Oc3ccc(NC(=O)Nc4cccc(C(F)(F)F)c4)cc3)c(C)nc2cc1OC | 26.7% | 11.5% | 7.22% (active) | -8.32% (active) | -13.1% (active) | 29.2% | -15% (active) | 11.7% | -14.5% (active) | 22.7% | 15.2% | 6.55% (active) | 13% | 31.4% | -85.7% (active) | 0.0827% (active) | -86.1% (active) | 14.5% | 9.78% (active) | 26.7%
4 | COc1cc(-c2nn(-c3cccc(NC(=O)NCCNC(=O)c4cccc(C(F)(F)F)c4)c3)cc2-c2ccncc2)ccc1Cl | 48.9% | 8.57% (active) | 52.6% | 41.4% | 15.3% | 41.8% | 6.79% (active) | 22.2% | 51% | 15.3% | 53.2% | 21.1% | 16.5% | 53.5% | 28.4% | 17.6% | 7.16% (active) | 50.7% | 31.7% | 57.6%
5 | C(=N\Nc1ncnc2sc3c(c12)CCNC3)/c1cccc2ccccc12 | 100% | 2.84% (active) | 92.6% | 66% | 85% | 97.5% | 104% | 85.8% | 104% | 95% | 18.9% | 16.8% | 62.5% | 79.1% | 83% | 76.9% | 97.1% | 101% | 50.4% | 103%
6 | Cc1[nH]c2ccccc2c1/C=N/Nc1ncnc2sc3c(c12)CCN(CC(=O)OC(C)(C)C)C3 | 80.5% | 22.3% | 120% | 84.5% | -0.516% (active) | 93.8% | 88.8% | 62.7% | 63.6% | 73.1% | 30.1% | 41.8% | 63.4% | 93.3% | 78.2% | 69.2% | 60.8% | 81.9% | 83.6% | 80.7%
7 | Brc1ccc2c(c1)-c1ccccc1C1=NCCN12 | -21.1% (active) | 4.71% (active) | -31.5% (active) | -7.62% (active) | -62.6% (active) | -2.39% (active) | -50.7% (active) | -1.45% (active) | -23.9% (active) | -51.8% (active) | 1.51% (active) | -14.9% (active) | 8.5% (active) | 16.2% | -10.7% (active) | 2.13% (active) | -77.2% (active) | -13.4% (active) | -69.4% (active) | 0.722% (active)

Source: PubChem BioAssay (NCI)
